# Assay results taken from publication PMC4336329 (PLoS ONE, 2015).
# Screen size: about 310,000 compounds; about 14,000 (4.5%) showed an effect of 50% or more. Effects have a minus sign here. The sample as a whole holds a higher share of strong results than the screen did.
# Target: human ether-à-go-go-related gene (hERG) potassium channel (human, UniProt Q12809)
# Assay: primary screen, population patch clamp on CHO cells stably expressing hERG; higher = less effect of the substance
# 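Note: peak tail current of the secondary pulse compared with the same well before compound.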
# human ether-à-go-go-related gene (hERG) potassium channel, sequence (Q12809 whole entry, looked up): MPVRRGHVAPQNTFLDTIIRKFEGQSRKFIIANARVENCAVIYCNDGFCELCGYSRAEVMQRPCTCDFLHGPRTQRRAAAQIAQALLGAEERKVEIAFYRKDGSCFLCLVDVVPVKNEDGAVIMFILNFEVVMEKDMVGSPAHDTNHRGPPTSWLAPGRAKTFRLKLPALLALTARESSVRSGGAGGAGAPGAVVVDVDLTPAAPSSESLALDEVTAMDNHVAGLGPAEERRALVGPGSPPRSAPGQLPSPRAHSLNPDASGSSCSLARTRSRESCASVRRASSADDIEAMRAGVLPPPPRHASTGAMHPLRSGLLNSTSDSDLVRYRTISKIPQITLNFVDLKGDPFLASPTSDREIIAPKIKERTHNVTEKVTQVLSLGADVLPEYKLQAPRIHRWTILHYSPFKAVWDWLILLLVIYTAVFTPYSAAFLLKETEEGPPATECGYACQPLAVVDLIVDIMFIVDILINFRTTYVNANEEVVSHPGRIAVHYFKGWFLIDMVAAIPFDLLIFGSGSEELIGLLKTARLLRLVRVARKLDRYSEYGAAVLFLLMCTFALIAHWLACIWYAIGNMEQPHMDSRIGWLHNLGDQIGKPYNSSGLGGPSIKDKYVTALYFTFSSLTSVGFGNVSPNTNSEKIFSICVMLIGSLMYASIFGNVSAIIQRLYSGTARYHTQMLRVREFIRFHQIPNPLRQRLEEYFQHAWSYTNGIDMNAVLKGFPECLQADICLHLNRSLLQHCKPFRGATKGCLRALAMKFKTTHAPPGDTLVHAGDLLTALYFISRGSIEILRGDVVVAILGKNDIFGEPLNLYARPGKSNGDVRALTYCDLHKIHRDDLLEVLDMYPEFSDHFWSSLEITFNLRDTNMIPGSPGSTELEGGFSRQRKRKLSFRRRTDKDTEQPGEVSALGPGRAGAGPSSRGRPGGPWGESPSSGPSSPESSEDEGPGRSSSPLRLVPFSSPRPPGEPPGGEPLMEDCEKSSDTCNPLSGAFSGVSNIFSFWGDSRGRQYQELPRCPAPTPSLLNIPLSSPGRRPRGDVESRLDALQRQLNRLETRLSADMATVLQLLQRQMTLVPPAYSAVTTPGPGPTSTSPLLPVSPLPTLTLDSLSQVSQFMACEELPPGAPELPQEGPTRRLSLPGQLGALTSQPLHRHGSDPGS
row,Compound,"hERG current change (%, negative = inhibition) at 10uM"
1,COC(=O)c1ccccc1NC(=O)NCc1ccc2c(c1)OCO2,-11.4%
2,O=c1oc2ccccc2c2c1nnn2CCO,8.06%
3,CCc1ccc(CN(C)C(=O)C2CCC(=O)N(Cc3ccccn3)C2)cc1 (stereo not drawn),-1.48%
4,CSc1ccc(C(C(C(=O)c2cccs2)N2CCOCC2)N2CCOCC2)cc1 (stereo not drawn),-3.73%
5,CC1(C)Cc2c(C#N)c(NCCN3CCOCC3)nc(-c3ccco3)c2CO1,-6.23%
6,Cc1ccc(S(=O)(=O)/C(C#N)=C/c2c(N3CC(C)OC(C)C3)nc3ccccn3c2=O)cc1 (stereo not drawn),-46.3%
7,Cc1ccc(-n2c(SCC(=O)Nc3nccs3)nc3c(c2=O)SCC3)cc1,0.0407%
8,COCCNC(=O)c1cc2c(-c3ccccc3F)nn(C)c2s1,-6.2%
9,CCOC(=O)NNC(=O)CCn1c2c(c3ccccc31)CCCC2,-16.4%
10,O=C(Nc1ccn(Cc2c(F)c(F)cc(F)c2F)n1)c1ccc(COc2cc(Cl)ccc2Cl)o1,6.83%
11,c1ccc(-c2nnc(SCc3nc4ccccc4[nH]3)n2Cc2ccco2)cc1,-22.4%
12,c1ccc(C2c3[nH]c4ccccc4c3CCN2Cc2cccn2-c2cccnc2)nc1 (stereo not drawn),-23.7%
13,CCN(CC)c1ccc2cc(C(N)=O)c(=N)oc2c1,-58.5%
14,COc1cc2[nH]c(=O)n(CCCCCC(=O)N3CC=C(c4ccccc4)CC3)c(=O)c2cc1OC,-20%
15,O=C(COc1ccc2ccccc2c1)N1CCN(C(=O)c2ccco2)CC1,-61.7%
16,COc1ccc(CCN(C)Cc2ccc(F)cc2F)cc1OC,-0.788%
17,CCOc1cccc(CN2CCC(n3nccc3NC(=O)CCCc3ccccc3)CC2)c1,-27.5%
18,Cc1c(-c2ccncc2)oc2ccc(Br)cc2c1=O,-41.2%
19,Cc1ccc(F)cc1NC(=O)c1ccc(NS(=O)(=O)c2ccc(Br)s2)cc1,-70%
20,Cl.O=C(O)CN1C2=NCCCN2c2ccccc21,16.1%
21,CC(=O)c1c(C)[nH]c(C(=O)COC(=O)c2ccc3c(=O)n4c(nc3c2)CCC4)c1C,-0.297%
22,Cc1cc2nc3n(c2cc1C)CC1CC(C(=O)NCc2cccc(Br)c2)N(C)C31 (stereo not drawn),-72.5%
23,NNC(=O)CNS(=O)(=O)c1ccc([N+](=O)[O-])cc1,17.4%

row,Compound,"hERG current change (%, negative = inhibition) at 10uM"
1,O=c1[nH]c(O)c(N=Nc2ccc(S(=O)(=O)N3CCOCC3)cc2)c(=O)[nH]1,-4.59%
2,CC1CCN(c2ccc(C(=O)O)cc2)CC1,2.86%
3,Cc1ccc(C)c(NC(=O)c2cccc(Oc3ccc([N+](=O)[O-])cc3Cl)c2)c1,-4.21%
4,COc1cccc(CNC(=O)CCC2CCCN(C(=O)c3cc4ccccc4o3)C2)c1 (stereo not drawn),-47.7%
5,CC(NC(=O)COC(=O)c1ccc(CO)cc1)C1CC2CCC1C2 (stereo not drawn),7.65%
6,COc1ccc(-c2noc(CCC(=O)NCCCN3CCN(c4ccccc4F)CC3)n2)cc1,-61%
7,CCn1c(SCC(=O)N/N=C/C(C)=C/c2ccco2)nnc1-c1ccccc1,-55.1%
8,O=C(CSc1nc2c(sc3ccccc32)c(=O)n1CCCN1CCCC1)NCc1ccco1,-73%
9,CCn1c(SCC(=O)Nc2cccc(C)c2)nc2nc3c(cc2c1=O)COC(C)(C)C3,-23.1%
10,Clc1ccc(OCCN2CCCCC2)cc1Cl.O=C(O)C(=O)O,-42.1%
11,O=C(Nc1nnc(Cc2ccccc2F)s1)c1ccccc1Cl,12.6%
12,Nc1ccc2c(c1)ncn2CCCn1cnc2cc(N)ccc21,-14.7%
13,O=C(c1ccc(Cl)cc1)N1CCN(c2ccc(F)cc2)CC1,-34%
14,CCOc1ccc(C(=O)OCC(=O)NCCCc2ccccc2)cc1,0.425%
15,CCc1[nH]nc(C(=O)N2CCCC(N3CCN(c4ccccc4C)CC3)C2)c1C (stereo not drawn),-23.8%
16,Cn1c(CSc2nc3ccccc3s2)nnc1SCC(=O)NCc1cccnc1,-5.4%
17,CN(C)C(=O)CCC(=O)N(C)CC1CCCN(CCc2ccc(F)cc2)C1 (stereo not drawn),-38.1%
18,O=C(NC1=NCCS1)c1ccc(Cl)c(S(=O)(=O)N2CCCCC2)c1,-2.52%
19,COC(=O)CN1C(=O)Nc2ccc(Br)cc2C1c1ccccc1 (stereo not drawn),-14.6%
20,CCN1CCN(P2(=O)C=C(c3ccccc3)OC(c3ccccc3)=C2)CC1,-77.9%
21,CC(C)C(NS(=O)(=O)c1cccc2nsnc12)C(=O)NCc1ccc2c(c1)OCO2 (stereo not drawn),-18.7%
22,CCOc1ccccc1C(=O)N1CCN(C(c2ccccc2)c2ccccc2)CC1,0.314%
23,CSc1cccc(CN2CCC(CO)(Cc3cccc(C(F)(F)F)c3)CC2)c1,-64.4%

row,Compound,"hERG current change (%, negative = inhibition) at 10uM"
1,Cc1cccc(C(=O)NNC(=O)c2csc(N3CCOCC3)n2)c1C,-9.89%
2,CN(CC(=O)NNC(=O)CNC(=O)c1ccccc1Cl)S(=O)(=O)c1ccc(Cl)cc1,9.57%
3,C=C(C)c1cccc(C(C)(C)NC(=O)N2CCN(c3ccccc3OC)CC2)c1,4.28%
4,CCOc1ccc(CNc2ccc(S(N)(=O)=O)cc2)cc1,-6.78%
5,O=C([O-])c1ccccc1-[n+]1c(-c2ccccc2)cc(-c2ccccc2)cc1-c1ccccc1,-3.82%
6,CCN(CC(=O)Nc1cccc(F)c1)Cc1nc2ccccc2c(=O)[nH]1,-31.7%
7,COc1ccc(/C=N/NC(=O)Cc2csc(Nc3cccc(C(F)(F)F)c3)n2)cc1C,10.7%
8,O=C(CCn1nc(-c2ccc(Cl)cc2)ccc1=O)N1CCN(c2ccc(F)cc2)CC1,-52.9%
9,COc1ccc(OC)c(CNn2c(-c3cccc(C)c3)nc3ccccc3c2=O)c1,6.92%
10,COc1ccc(CCN(C)C(=O)C2CCN(Cc3ccc(C)cc3)CC2)cc1OC.O=C(O)C(=O)O,-60.8%
11,Cc1ncc2c(c1OC(=O)c1ccccc1)COC(C)(C)OC2,-6.46%
12,O=C(CCS(=O)(=O)c1ccc(Br)cc1)NCc1cccs1,-11.5%
13,Cc1ccc(S(=O)(=O)N(C)C)cc1NC(=O)CN1CCN(Cc2ccccc2)CC1.Cl,-24.8%
14,COC1CCN(C(=O)c2cc(COc3ccc(-n4cncn4)cc3)on2)CC1,-18.6%
15,CCN(CC)C1CCN(C(=O)c2cc(COc3ccccc3SC)on2)C1 (stereo not drawn),-68.4%
16,O=C(C[n+]1ccccc1)c1ccc(-c2ccccc2)cc1.[Br-],-21.4%
17,CCOc1ccc(Nc2nc(N)nc(CSC(=S)N3CCN(c4ccccc4)CC3)n2)cc1,17.2%
18,Cc1cccc2sc(N(CCCN(C)C)C(=O)c3ccc(C(=O)c4ccccc4)cc3)nc12,-53.2%
19,CN(C)CCCN(C(=O)c1ccc(S(=O)(=O)N(C)C2CCCCC2)cc1)c1nc2ccc(Br)cc2s1.Cl,2.39%
20,Cc1cccc(C)c1NC(=O)C(c1ccccc1)N1CCN(C(=O)c2ccco2)CC1 (stereo not drawn),-22.8%
21,CC(CN1C(C)CCCC1C)OC(=O)c1ccc(Cl)cc1 (stereo not drawn),-44.8%
22,CCC(CC)CN1C(Nc2ccccc2)=NC[C@@H]1CC(C)C,-58.2%
23,Cn1c2ccccc2c2c(C(=O)O)cn(C3CCCC3)c(=O)c21,7.78%

row,Compound,"hERG current change (%, negative = inhibition) at 10uM"
1,CC(C)C[C@H]1CN=C(Nc2ccccc2)N1CC1CCCCCC1,-60.6%
2,COc1ccc(/C=C/C(=O)c2ccc(NC3=NCCCS3)cc2)cc1OC,-37.7%
3,CCCCN(CC)S(=O)(=O)c1ccc(C(=O)N(CCCN(C)C)c2nc3cc(C)cc(C)c3s2)cc1.Cl,-73%
4,COC(=O)c1ccc(N2C(=O)CC(N3CCN(c4ccccc4)CC3)C2=O)cc1 (stereo not drawn),11.1%
5,CCOc1cc2sc(N3CCC(C(=O)NCCCN4CCCC4=O)CC3)nc2cc1Br,-60.5%
6,COc1cccc(NC(=O)CSc2nc3ccccc3c(=O)n2C)c1,-7.76%
7,COc1ccccc1C(=O)Nc1ccc(CN2CCCCC2)cc1,-28.4%
8,Cc1cccn2c(=O)c3cc(C(=O)O)n(C)c3nc12,6.65%
9,CCOC(=O)c1c(NC(=O)C2C3C=CC(C3)C2C(=O)O)sc2c1CC(C)CC2 (stereo not drawn),19.6%
10,CCOCC(=O)Nc1c(C(=O)OCC)oc2ccccc12,-11.1%
11,CCOCCCNC(=O)c1cn(CC)c2ccc(S(=O)(=O)N(C)C3CCCCC3)cc2c1=O,-55.7%
12,CCOc1ccccc1N1CC(C(=O)Nc2ccccc2N2CCOCC2)CC1=O (stereo not drawn),12.5%
13,COc1ccccc1N1CCN(C2CCN(S(=O)(=O)c3ccc(NC(C)=O)cc3)CC2)CC1,0.727%
14,CCOC(=O)c1cc(-c2ccc3c(c2)OCCO3)n[nH]1,20.3%
15,Cc1ccc(C)c(S(=O)(=O)NNC(=O)Nc2ccccc2Cl)c1,5.51%
16,CC(OC(=O)Cc1n[nH]c(=O)c2ccccc12)C(=O)Nc1ccc(F)cc1Cl (stereo not drawn),2.32%
17,CC(=O)NC(Cc1c[nH]c2ccccc12)C(=O)NCc1ccco1 (stereo not drawn),12.5%
18,COc1cc(OC)cc(C(=O)NCc2cc(C)nc3ccccc23)c1,-2.16%
19,CC(C)(C)C1=C(C#N)C(c2cccnc2)C(C#N)=C(N)O1 (stereo not drawn),4.42%
20,O=C(NC1CN2CCC1CC2)c1ccc(-c2ccc([N+](=O)[O-])cc2)o1 (stereo not drawn),-64%
21,O=S(=O)(c1ccccc1)N1CCN(Cc2ccc(Cl)cc2)CC1,-22.7%
